# Source: the supplement of paper PMC9135407
# Values joined by “and” are separate entries in the source; they are usually repeats but may differ in a detail not shown here. Identical values can stand only once. Counter-ions that a name gives are not always drawn. Hit rate of the full screen: of about 5,800 compounds, about 620 (11%) showed activity. What follows is part of a selection rich in actives, with near analogues and random picks from the rest. Values without a mark were called inactive.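 How the source made its calls: active = score above a cut-off or among the top three wells of a plate; in these data no inactive exceeds 0.85.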
# Test system: primary human hepatic stellate cells (donor 1)
# Experiment: scaled lipid accumulation score (0 = DMSO-like, 1 = nortriptyline-like); higher = stronger HSC inactivation (lipid re-accumulation), active = hit call of the paper
# Details: 48 h
# [1] = library stock concentration: 10 mM
# [2] = library stock concentration: 400 uM
# [3] = library stock concentration: 2 mM
smiles,measurement,setting,value
CCCCCC/C=C\CCCCCCCC(=O)OCC [Palmitoleic Acid ethyl ester],scaled lipid accumulation score,library stock concentration: 1 mM,≤ 0
COc1ccc(CCn2nnnc2C2(c3ccc(C)cc3)CC2)cc1 [Mephetyl tetrazole],scaled lipid accumulation score,[1],≤ -0.07
COC(=O)C(C)c1ccc(C(=O)c2cccs2)cc1 (stereo unspecified) [Suprofen methyl ester],scaled lipid accumulation score,[1],≤ 0
CN1CCN(CC(=O)N2c3ccccc3C(=O)Nc3cccnc32)CC1 [Pirenzepine 2HCl],scaled lipid accumulation score,library stock concentration: 5.7 mM,≤ -0.006
Cc1scc2c1N(C(=O)CN1CCN(C)CC1)c1ccccc1NC2=O [Telenzepine hydrochloride],scaled lipid accumulation score,[1],0.084
Cc1scc2c1N(C(=O)CN1CCN(C)CC1)c1ccccc1NC2=O [Telenzepine 2HCl],scaled lipid accumulation score,library stock concentration: 5.4 mM,0.006
"COC(=O)c1ccc2c(c1)NC(=O)/C2=C(\Nc1ccc(N(C)C(=O)CN2CCN(C)CC2)cc1)c1ccccc1 [Intedanib (BIBF 1120, Vargatef) (0.4 mM)]",scaled lipid accumulation score,[2],0.323
"COC(=O)c1ccc2c(c1)NC(=O)/C2=C(\Nc1ccc(N(C)C(=O)CN2CCN(C)CC2)cc1)c1ccccc1 [Intedanib (BIBF 1120, Vargatef) (10 mM)]",scaled lipid accumulation score,[1],1.51 (active)
"COC(=O)c1ccc2c(c1)NC(=O)/C2=C(\Nc1ccc(N(C)C(=O)CN2CCN(C)CC2)cc1)c1ccccc1 [Intedanib  (BIBF 1120, Vargatef) (2 mM)]",scaled lipid accumulation score,[3],0.838
Cc1scc2c1N(C(=O)CN1CCN(C)CC1)c1ccccc1NC2=O [Telenzepine dihydrochloride],scaled lipid accumulation score,,≤ 0
same,scaled lipid accumulation score,[1],0.052 and 0.027
COC(=O)c1ccc2c(c1)NC(=O)C2=C(Nc1ccc(N(C)C(=O)CN2CCN(C)CC2)cc1)c1ccccc1,scaled lipid accumulation score,[1],0.976 (active)
CN1CCN(CC(=O)N2c3ccccc3C(=O)Nc3cccnc32)CC1 [Pirenzepine dihydrochloride],scaled lipid accumulation score,,≤ 0
same,scaled lipid accumulation score,[1],≤ 0
COC(=O)c1ccc2c(C(=Nc3ccc(N(C)C(=O)CN4CCN(C)CC4)cc3)c3ccccc3)c(O)[nH]c2c1,scaled lipid accumulation score,library stock concentration: 80 uM,0.316
same,scaled lipid accumulation score,[2],0.522
same,scaled lipid accumulation score,[3],0.258
COC(=O)c1ccc2c(c1)NC(=O)C2=C(Nc1ccc(N(C)C(=O)CN2CCN(C)CC2)cc1)c1ccccc1 [Nintedanib (BIBF 1120)],scaled lipid accumulation score,library stock concentration: 3.33 mM,1.2 (active)
same,scaled lipid accumulation score,[1],1.33 (active)
CN1CCN(CC(=O)N2c3ccccc3C(=O)Nc3cccnc32)CC1 [Pirenzepine hydrochloride],scaled lipid accumulation score,library stock concentration: 4.7 mM,≤ 0
same,scaled lipid accumulation score,[1],≤ 0
